Compound activity: PubChem BioAssay, NMMLSC
Most compounds without a hit are left out; they make up all but 1.9% or so of the library.
S aureus QS inh: inhibitors of bacterial quorum sensing in S. aureus; S. aureus RN6390 RNAIII-GFP reporter, AIP-induced, flow cytometry 3 h; inhibition, % at 2 µM; 24,000 tested, 0.3% active; AID 527;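 active means share of bacteria positive for the green fluorescent reporter and its mean brightness both inhibited by 50% or more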;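 further: 0% = AIP-stimulated control and 100% = unstimulated bacteria without AIP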
Prostate diff: LNCaP prostate cell differentiation activation; flow cytometry side scatter, 4 d; 24,000 tested, 0.56% active; side scatter shift, % at 10 µM;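 active means side scatter shift above 30%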;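 further: androgen-responsive LNCaP prostate cancer cells in charcoal-stripped serum medium; percent of cells past a gate set so DMSO wells show 10% shift; higher shift means more granular cells and more differentiation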
FPRL1 ligand: human FPRL1 ligand, with FPR counter-screen; AID 441; inhibition, % (no concentration beside the values); P25090; FPRL1-expressing cells, fluorescent ligand binding inhibition, flow cytometry; 24,000 tested, 0.3% active;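 further: 0% = buffer alone and 100% = receptor blocker peptide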
Target sequence (P25090 whole entry, looked up): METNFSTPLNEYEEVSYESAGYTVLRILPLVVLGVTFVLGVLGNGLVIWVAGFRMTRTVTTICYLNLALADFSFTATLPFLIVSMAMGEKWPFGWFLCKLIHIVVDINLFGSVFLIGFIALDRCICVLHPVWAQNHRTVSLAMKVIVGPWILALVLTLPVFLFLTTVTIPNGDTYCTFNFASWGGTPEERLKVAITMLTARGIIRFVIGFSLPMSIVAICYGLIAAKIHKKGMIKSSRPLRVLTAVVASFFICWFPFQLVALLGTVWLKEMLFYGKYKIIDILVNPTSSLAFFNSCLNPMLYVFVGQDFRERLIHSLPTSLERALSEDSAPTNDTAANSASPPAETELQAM
FPR binder: human FPR ligand, with FPRL1 counter-screen. P21462. FPR-expressing cells, fluorescent ligand binding, flow cytometry. inhibition, % (no concentration beside the values). 24,000 tested, 0.74% active. AID 440;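 further: 0% = buffer wells and 100% = receptor blocker peptide wells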
* marks the source's active call; other numbers are inactive results. Unless noted, no stated cut-off is given here; in the data, active means inhibition above about 30%; inconclusive means no clear call, values can overlap the other calls; inactive means below that.

For CCCCCn1c(=N)n(CC(O)COc2ccccc2OC)c2ccccc21 (stereo not given) the results were S aureus QS inh 1, Prostate diff 34*, FPRL1 ligand 2 and FPR binder -2.
`Cn1c(=O)n(CCN2CCOCC2)c(=O)c2c1nc1n2CCN1c1ccccc1` gave S aureus QS inh 0, Prostate diff 11, FPRL1 ligand 1 and FPR binder 0.
Screening N#Cc1c(NC(NC(=O)c2ccco2)C(=O)c2ccccc2)sc2c1CCCC2 (stereo not given) returned S aureus QS inh 84*, Prostate diff 2, FPRL1 ligand -3 and FPR binder 7.
For CCCS(=O)(=O)N1CCCC(C(=O)N2CCOCC2)C1 (stereo not given) the results were S aureus QS inh 4, Prostate diff 6, FPRL1 ligand 1 and FPR binder 0.
`COc1ccc(OC)c(C2/C(=C(/O)c3ccc(C)cc3)C(=O)C(=O)N2Cc2ccco2)c1` (stereo not given) gave FPRL1 ligand -6 and FPR binder 0.
O=C(CCCn1c(=S)[nH]c2cc3c(cc2c1=O)OCO3)N1CCc2ccccc2C1 was read as S aureus QS inh 66*, Prostate diff 5, FPRL1 ligand 0 and FPR binder 2.
Screening Cc1oc(-c2ccc(Cl)cc2)nc1CN1CCC(C(=O)NCCCN2CCOCC2)CC1 returned S aureus QS inh 8, Prostate diff 63*, FPRL1 ligand -4 and FPR binder 4.
For Cc1ccc(NC(=O)C2C(=O)N(CCO)C3(C)CC2c2ccccc2O3)cc1 (stereo not given) the results were S aureus QS inh 5, Prostate diff 10, FPRL1 ligand 40* and FPR binder 31*.
CC(C)Cc1nc2oc3c(N4CCN(CCO)CC4)ncnc3c2c2c1CCCC2 was read as S aureus QS inh 3, Prostate diff 32*, FPRL1 ligand 0 and FPR binder 2.
For Cc1ccccc1-c1nc(CN2CCC(C(=O)NCCC3=CCCCC3)CC2)c(C)o1 the results were S aureus QS inh 13, Prostate diff 34*, FPRL1 ligand 5 and FPR binder 2.
Screening CCOC(=O)c1sc(NC(=O)COC(=O)Cn2cnc3ccccc32)c(C(=O)OCC)c1C returned S aureus QS inh -2, Prostate diff 9, FPRL1 ligand 3 and FPR binder 8.
For COc1ccccc1C1/C(=C(/O)c2ccccc2)C(=O)C(=O)N1CC(C)C (stereo not given) the results were S aureus QS inh -2, Prostate diff 11, FPRL1 ligand -4 and FPR binder 63*.
`Cc1ccc2nc(N3CCN(C=O)CC3)nc(-c3ccccc3)c2c1` gave FPRL1 ligand -1 and FPR binder -9.
`CN(C)c1ccc(-c2nn3c(-c4ccc(Cl)cc4Cl)nnc3s2)cc1` gave S aureus QS inh 0, Prostate diff 39*, FPRL1 ligand -1 and FPR binder 3.
CCN(CC)S(=O)(=O)c1ccc2c(c1)nc(SCC(=O)NC1CC1)n2-c1ccccc1OC was read as S aureus QS inh 4, Prostate diff 16, FPRL1 ligand 0 and FPR binder -2.
Screening COc1ccc(OC)c(NC(=O)C2C3CCC(C3=C(C)C)C2C(=O)O)c1 (stereo not given) returned FPRL1 ligand 26 and FPR binder 38*.
COC(=O)CS(=O)(=O)c1ccc2c(c1)CC(=O)N2 was read as S aureus QS inh 6, Prostate diff 12, FPRL1 ligand 4 and FPR binder -3.
COc1ccc(OC)c(C(=O)c2coc3ccc(O)cc23)c1 was read as S aureus QS inh -2.
O=C(c1ccc(Cl)cc1)N(Cc1cccs1)C1CCS(=O)(=O)C1 (stereo not given) was read as S aureus QS inh 0, Prostate diff 6, FPRL1 ligand 46* and FPR binder 28.
CCOC(=O)c1cnc2nc(C)[nH]n2c1=O was read as S aureus QS inh -1, Prostate diff 2, FPRL1 ligand 0 and FPR binder 0.
For COc1ccc(-c2cc(C(F)(F)F)nc(N3CCCCC3)n2)cc1OC the results were S aureus QS inh 2, Prostate diff 12, FPRL1 ligand 33* and FPR binder 10.
COc1ccc(Cn2c(C)nc3c(c2=O)c2nc4ccccc4nc2n3Cc2ccco2)cc1 was read as S aureus QS inh -1, Prostate diff 58*, FPRL1 ligand -5 and FPR binder 0.
Screening CC1CCN(c2c(NCc3ccc(C(=O)N4c5ccccc5CC4C)cc3)c(=O)c2=O)CC1 (stereo not given) returned S aureus QS inh 1, Prostate diff 10, FPRL1 ligand -3 and FPR binder -1.
`Cc1nn(-c2ccccc2)c(OC(=O)c2cccs2)c1S(=O)(=O)c1ccccc1` gave S aureus QS inh 53*, Prostate diff 6, FPRL1 ligand -2 and FPR binder 2.
